The structures appear in SMILES notation. Inconclusive results are not listed. Active and inactive are the calls of the source. Calls follow the shape of the full dose curve. Bridge positions count the residues as written; N and C are the ends. Square brackets hold non-standard residues; d marks the D form. Peptide text beside a SMILES is read from it. dPhe(4-Cl) = N[C@H](Cc1ccc(Cl)cc1)C(=O)O; d2Nal = N[C@H](Cc1ccc2ccccc2c1)C(=O)O; dCit = NC(=O)NCCC[C@@H](N)C(=O)O; d3Pal = N[C@H](Cc1cccnc1)C(=O)O

Experimental findings from PubChem BioAssay (NCATS) are described below.

Experiment [1] is described as follows: Primary qHTS for Huh7 cytotoxicity: counterscreen for inhibitors of MERS-S pseudotyped particle cell entry (AID 1479147). As to activity change, negative = cytotoxicity: % is scaled to controls: 0 for no effect and ±100 for the full control effect. The note with it: outcome: dose series up to 57.1 µM unless noted.
The nature of experiment [2]: Primary qHTS for inhibitors of MERS-S pseudo-typed particle cell entry (AID 1479149). Also: nearly all actives have a fitted effect of over 60% in size. As to activity change, negative = inhibition: % is scaled to controls: 0 for no effect and ±100 for the full control effect. As to conditions: outcome: dose series up to 57.1 µM unless noted. A general note: qHTS replaces the single test concentration by a dilution series.
Experiment [3] can be described thus: Primary qHTS for Vero E6 cytotoxicity: counterscreen for inhibitors of SARS-S pseudo-typed particle cell entry (AID 1479150). As to activity change, negative = cytotoxicity: % is scaled to controls: 0 for no effect and ±100 for the full control effect. As to conditions: outcome: dose series up to 57.1 µM unless noted.
The nature of experiment [4]: Cytotoxicity counterscreen for inhibitors of SARS-CoV-2 cell entry (AID 1645845). Also: nearly all actives have a fitted effect of over 50% in size. As to activity change, negative = cytotoxicity: % is scaled to controls: 0 for no effect and ±100 for the full control effect. The note with it: outcome: dose series up to 57.1 µM unless noted. The procedure, abridged:
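48 h compound treatment (after 1 h preincubation), HEK293-ACE2 cells, 37 C/5% CO2; ATP luminescence endpoint; normalized to cell wells and media blanks.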
(In general: The purpose of a counterscreen is to sort out artefacts and off-target activity.)

Experiment [5] is described as follows: Primary qHTS to identify inhibitors of SARS-CoV-2 cell entry (AID 1645846). Also: nearly all actives have a fitted effect of over 45% in size. As to conditions: SARS-CoV-2 pseudovirus cell entry assay, luminescence; activity change, negative = inhibition: at 57.1 µM (top of the series) unless noted. Summed up: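 Entry measured by luciferase signal 48 h after adding SARS-CoV-2-S pseudotyped MLV particles to HEK293-ACE2 cells preincubated 1 h with compounds. Normalisation: bald particles and spike particles.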

Consider `Cc1ccc(/C(=C\CN2CCCC2)c2cccc(/C=C/C(=O)O)n2)cc1`, for which the Potency entry in experiment [1], in experiment [2], in experiment [3] and in experiment [4] was “inactive” throughout.

As to `CC#CCC(C)[C@H](O)/C=C/[C@@H]1[C@H]2C/C(=C/CCCC(=O)O)C[C@H]2C[C@H]1O` (some centres not stated), the Potency entry in experiment [1], in experiment [2], in experiment [3] and in experiment [4] was “inactive” in each case.

As to `CON=C1C[C@]2(C[C@@H]3C[C@@H](C/C=C(\C)C[C@@H](C)/C=C/C=C4\CO[C@@H]5[C@H](O)C(C)=C[C@@H](C(=O)O3)[C@]45O)O2)O[C@H](/C(C)=C/C(C)C)[C@H]1C`, the Potency entry in experiment [1], in experiment [2], in experiment [3] and in experiment [4] was “inactive” each time.

For the compound `CC1CCCC(C)N1C(=S)Nc1cccc(C(F)(F)F)c1` (configuration not stated), the Potency result in experiment [1], in experiment [2], in experiment [3] and in experiment [4] was “inactive” each time.

Take `CCCCC(=O)N(Cc1ccc(-c2ccccc2-c2nn[nH]n2)cc1)[C@H](C(=O)O)C(C)C`: the Potency entry in experiment [1], in experiment [2], in experiment [3] and in experiment [4] was “inactive” in each case.

Turning to `O=C(O)C[C@@H]1CC[C@H](NC(=O)Cc2cccs2)B(O)O1`, the Potency entry in experiment [1], in experiment [2], in experiment [3] and in experiment [4] was “inactive” each time.

For the compound `N[C@H](Cc1cnc[nH]1)C(=O)O`, the Potency entry in experiment [1], in experiment [2], in experiment [3] and in experiment [4] was “inactive” in each case.

Regarding `CCN(CC)C(=O)[C@]1(c2ccccc2)C[C@H]1CN`, the Potency result in experiment [1], in experiment [2], in experiment [3] and in experiment [4] was “inactive” each time.

Consider `CC(C)(S)[C@H](N)C(=O)O`, for which the values for the outcome in experiment [1], in experiment [2] and in experiment [4] were “inactive [at 5.34 µM]”, “inactive [at 5.34 µM]” and “inactive [at 5.25 µM]”, respectively. For the same compound, in experiment [3], the activity change, negative = cytotoxicity was 0.739% [at 5.34 µM] (inactive).

Take `CC(=O)Nc1c(I)c(C(=O)N[C@H]2C(O)O[C@H](CO)[C@@H](O)[C@@H]2O)c(I)c(N(C)C(C)=O)c1I` (some centres not stated): the Potency result in experiment [1], in experiment [2], in experiment [3] and in experiment [4] was “inactive” each time.

As to `O=C(O)[C@H]1OC(O)[C@H](O)[C@@H](O)[C@@H]1O` (some centres not stated), the Potency result in experiment [1], in experiment [2], in experiment [3] and in experiment [4] was “inactive” each time.

With `CCOc1nc2cccc(C(=O)O)c2n1Cc1ccc(-c2ccccc2-c2noc(=O)[nH]2)cc1`, the Potency entry in experiment [1], in experiment [2], in experiment [3] and in experiment [4] was “inactive” each time.

`C[C@H](Cc1cc2c(c(C(N)=O)c1)N(CCCO)CC2)NCCOc1ccccc1OCC(F)(F)F`: the Potency result in experiment [1], in experiment [2], in experiment [3] and in experiment [4] was “inactive” in each case.

`Cc1cc(CC(C)C[Si](C)(O[Si](C)(C)C)O[Si](C)(C)C)c(O)c(-n2nc3ccccc3n2)c1` (configuration not stated): the Potency entry in experiment [1], in experiment [2], in experiment [3] and in experiment [4] was “inactive” each time. In addition, the activity change, negative = inhibition in experiment [5] was -21.7% [at 19 µM].

Consider `Cc1cccc(C)c1N(CCCc1cccnc1)C(=O)C(C)N` (configuration not stated), for which the Potency entry in experiment [1], in experiment [2], in experiment [3] and in experiment [4] was “inactive” in each case. Moreover, the activity change, negative = inhibition in experiment [5] was -18.9%.

In the case of `COc1ccc(-c2noc(CC(=O)O)c2-c2ccc(OC)cc2)cc1`, the Potency entry in experiment [1], in experiment [2], in experiment [3] and in experiment [4] was “inactive” throughout. Moreover, in experiment [5], the activity change, negative = inhibition is -24.5%.

As for `NCCC[C@H](NC(=O)[C@@H]1CCCN1C(=O)[C@@H]1CSSC[C@H](N)C(=O)N[C@@H](Cc2ccc(O)cc2)C(=O)N[C@@H](Cc2ccccc2)C(=O)N[C@@H](CCC(N)=O)C(=O)N[C@@H](CC(N)=O)C(=O)N1)C(=O)NCC(N)=O`, the Potency result in experiment [1], in experiment [2], in experiment [3] and in experiment [4] was “inactive” each time. Further, the activity change, negative = inhibition in experiment [5] is -24.3%.

For `CN1C2CC[C@@H]1CC(OC(=O)[C@H](CO)c1ccccc1)C2` (some centres not stated), the Potency result in experiment [1], in experiment [2], in experiment [3] and in experiment [4] was “inactive” each time. The activity change, negative = inhibition in experiment [5] is -26.3%.

With `N=C1CCCN1Cc1[nH]c(=O)[nH]c(=O)c1Cl`, the Potency result in experiment [1], in experiment [2], in experiment [3] and in experiment [4] was “inactive” in each case. Besides, in experiment [5], the activity change, negative = inhibition is -1.38%.

Turning to `CC1(C)S[C@@H]2[C@H](NC(=O)[C@H](NC(=O)N3CCN(S(C)(=O)=O)C3=O)c3ccccc3)C(=O)N2[C@H]1C(=O)O`, the Potency result in experiment [1], in experiment [2], in experiment [3] and in experiment [4] was “inactive” throughout. In addition, in experiment [5], the activity change, negative = inhibition is -10%.

With `O=C(O)C(O)C(O)C(=O)O` (configuration not stated), the Potency entry in experiment [1], in experiment [2], in experiment [3] and in experiment [4] was “inactive” throughout. Further, in experiment [5], the activity change, negative = inhibition was -16.3%.

Turning to `CN1C(=O)C[C@@H](C(=O)N[C@@H](Cc2cnc[nH]2)C(=O)N2CCC[C@H]2C(N)=O)NC1=O`, the Potency entry in experiment [1], in experiment [2], in experiment [3] and in experiment [4] was “inactive” in each case. Besides, in experiment [5], the activity change, negative = inhibition was -23.8%.

As to `CC(=O)N[C@H](Cc1ccc2ccccc2c1)C(=O)N[C@H](Cc1ccc(Cl)cc1)C(=O)N[C@H](Cc1cccnc1)C(=O)N[C@@H](CO)C(=O)N[C@@H](Cc1ccc(O)cc1)C(=O)N[C@H](CCCNC(N)=O)C(=O)N[C@@H](CC(C)C)C(=O)N[C@@H](CCCN=C(N)N)C(=O)N1CCC[C@H]1C(=O)N[C@H](C)C(N)=O` (Ac-[d2Nal][dPhe(4-Cl)][d3Pal]SY[dCit]LRP[dA]-NH2), the Potency entry in experiment [1], in experiment [2], in experiment [3] and in experiment [4] was “inactive” each time. Also, the activity change, negative = inhibition in experiment [5] is -10.8% [at 27.1 µM].

Consider `OC[C@H]1O[C@H](O[C@H]2[C@H](O)[C@@H](O)[C@H](O)O[C@@H]2CO)[C@H](O)[C@@H](O)[C@@H]1O`, for which the Potency result in experiment [1], in experiment [2], in experiment [3] and in experiment [4] was “inactive” each time. In addition, the activity change, negative = inhibition in experiment [5] is -20.9%.

In the case of `CC(C)c1nc(N(C)S(C)(=O)=O)nc(-c2ccc(F)cc2)c1/C=C/[C@@H](O)C[C@@H](O)CC(=O)O`, the Potency entry in experiment [1], in experiment [2], in experiment [3], in experiment [4] and in experiment [5] was “inactive” each time.

In the case of `C[C@@H]1NC(=O)[C@@H]2CCCN2C(=O)[C@H](CC(N)=O)NC(=O)[C@@H]2CSSC[C@H](N)C(=O)N[C@H]3CSSC[C@H](NC1=O)C(=O)N[C@@H]([C@@H](C)O)C(=O)NCC(=O)N[C@H](C(=O)N[C@@H](Cc1ccc(O)cc1)C(=O)O)CSSC[C@H](NC(=O)[C@H](Cc1ccc(O)cc1)NC(=O)[C@H](CCC(=O)O)NC3=O)C(=O)N2` (H-CCEYCCNPACTGCY-OH; disulfide 1-6, 2-10, 5-13), the Potency result in experiment [1], in experiment [2], in experiment [3] and in experiment [4] was “inactive” throughout. In addition, the activity change, negative = inhibition in experiment [5] was -24.4% [at 27.1 µM].
